From PubChem BioAssay
An excerpt weighted towards active compounds, which were near 4.6% of everything screened.
Peg3 promoter: Peg3 promoter-driven luciferase inhibitors, primary screen, cell-based, HeLa, luciferase luminescence; HeLa PEG-Prom luciferase reporter, overnight; inhibition, % at 20 µM; 360,000 tested, 1.7% active; AID 588405, 2011;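 active means inhibition of at least 50% at 20 µM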
HIF-2a block: HIF-2a reporter inhibitors, primary screen, luminescence, 786-0 RCC cells. 786-0 RCC cells HIF-2a reporter, luciferase luminescence, overnight. inhibition, % at 18.8 µM. 360,000 tested, 0.72% active. AID 624352, 2012;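 active means inhibition of the luminescence signal of 40% or more relative to plate controls, in a single-dose primary screen at 18.75 µM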
CF NFkB inh: inhibitors of PAF-induced NF-kB signaling, primary screen, cell-based, GFP fluorescence, uHTS; KKLEB NF-kB-GFP reporter, GFP fluorescence overnight; inhibition, % at 5 µM; 360,000 tested, 0.86% active; AID 588850, 2011;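 active means at least 50% inhibition at 5 µM, scaled per plate between neutral and stimulator controls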;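 further: PAF is a Pseudomonas aeruginosa culture filtrate used as stimulus; plate controls were PAF-stimulated DMSO wells for no effect and unstimulated DMSO wells for full effect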
Mdm2-MdmX inh: inhibitors of human Mdm2-MdmX association, primary screen, cell-based, luminescence, split luciferase, SaOS-2, uHTS. SaOS-2 split-luciferase Mdm2/MdmX complementation. 330,000 tested, 3% active. Protein Mdm4 (Homo sapiens) + E3 ubiquitin-protein ligase Mdm2 (Homo sapiens), …. inhibition, % at 8 µM;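 active means inhibition of at least 50% at 8 µM in the primary screen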
ABHD5-PLIN5 inh: ABHD5-PLIN5 interaction inhibitors, primary screen, cell lysate, split luciferase complementation, luminescence; inhibition, % at 4 µM; 360,000 tested, 0.78% active; Split G. princeps luciferase complementation, 4 h;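 active means inhibition above the mean inhibition across every tested compound plus 3 SD, cut at about 22% in these data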;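 further: 0% = DMSO only wells and the 100% control is not disclosed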
Target sequence (Q00G26 whole entry, looked up): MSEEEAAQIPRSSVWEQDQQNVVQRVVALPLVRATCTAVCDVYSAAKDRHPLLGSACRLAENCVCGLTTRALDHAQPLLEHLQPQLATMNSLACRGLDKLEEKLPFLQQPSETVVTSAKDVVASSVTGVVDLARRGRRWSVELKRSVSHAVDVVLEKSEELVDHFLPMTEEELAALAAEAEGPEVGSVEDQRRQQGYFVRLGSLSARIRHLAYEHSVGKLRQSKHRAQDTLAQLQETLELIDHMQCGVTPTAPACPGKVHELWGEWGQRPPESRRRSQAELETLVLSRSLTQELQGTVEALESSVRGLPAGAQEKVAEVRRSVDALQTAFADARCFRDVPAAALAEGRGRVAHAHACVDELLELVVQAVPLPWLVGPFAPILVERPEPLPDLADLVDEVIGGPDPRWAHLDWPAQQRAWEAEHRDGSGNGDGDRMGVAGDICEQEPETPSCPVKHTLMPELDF
Target sequence (Q8WTS1 whole entry, looked up): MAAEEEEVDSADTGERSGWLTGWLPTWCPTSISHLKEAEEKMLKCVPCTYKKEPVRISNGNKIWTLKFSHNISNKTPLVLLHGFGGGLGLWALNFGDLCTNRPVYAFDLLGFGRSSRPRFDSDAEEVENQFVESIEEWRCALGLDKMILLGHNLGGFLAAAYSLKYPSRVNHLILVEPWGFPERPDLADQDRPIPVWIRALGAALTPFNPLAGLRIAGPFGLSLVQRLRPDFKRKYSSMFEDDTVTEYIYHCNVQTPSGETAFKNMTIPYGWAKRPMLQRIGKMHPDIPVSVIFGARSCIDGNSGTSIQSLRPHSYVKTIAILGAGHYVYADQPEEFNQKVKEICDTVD
KKLEB cytotox: cytotoxicity in KKLEB CF airway cells, primary screen, cytotoxicity control for CF NF-kB inhibitor project, cell-based, uHTS, fluorescence assay plates; KKLEB CF airway cells viability, ATPlite luminescence, overnight; hits give low values; cells stimulated with P. aeruginosa culture filtrate; activity change (cytotoxicity), % at 5 µM; 360,000 tested, 0.36% active; AID 602141, 2011;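 active means corrected activity change at or below -50% at 5 µM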
Numbers without * were called inactive; / = no result shown.

SMILES	Peg3 promoter	HIF-2a block	CF NFkB inh	Mdm2-MdmX inh	ABHD5-PLIN5 inh	KKLEB cytotox
CCC1=C(NCc2ccccc2)COC1=O	-11	-7	5	/	-1	13
CC1(c2ccccc2)O[C@@H]2C[C@H]3[C@@H]4CCC5=CC(=O)C=C[C@]5(C)[C@@]4(F)[C@@H](O)C[C@]3(C)[C@]2(C(=O)CO)O1 (stereo partly drawn)	11	29	72*	8	-1	38
CCOC(=O)c1ccccc1NC(=O)COC(=O)CSc1ccccc1	22	2	-3	-12	7	5
NC(Cc1ccc(F)cc1)c1csc(Nc2ccc(C(F)(F)F)cn2)n1 (stereo not drawn)	95*	7	35	/	-6	-10
O=C(/C=C/Sc1ccc(C(F)(F)F)cn1)c1ccccc1	96*	-12	-18	34	12	-3
NC(Cc1ccccc1)c1csc(NC(=O)Nc2ccccc2Oc2ccccc2)n1 (stereo not drawn)	104*	20	7	/	-6	-13
C#CCOCCOCCOCCNc1nc(N2CCN(C(=O)CCCCCCCCCCNC(=O)Cn3cc(CCCCCN)nn3)CC2)nc(N2CCN(C(=O)CCCCCCCCCCNC(=O)[C@H]([C@@H](C)CC)n3cc(CCCCN=C(N)N)nn3)CC2)n1	25	-16	-9	10	58*	15
COc1ccc(C(CNC(=O)C(Cc2ccccc2)NC(N)=O)N(C)C)cc1 (stereo not drawn)	-15	-9	-8	12	-1	-5
Cc1ccc(S(=O)(=O)N2CCN(C(=O)C3CCN(C(=O)c4ccc(F)cc4)CC3)CC2)c(C)c1	20	18	-6	17	-4	10
O=C(/C=C/c1ccccc1)CCN1CCCCC1	105*	-6	-67	/	23*	3
c1ccc(-c2cn(-c3ccccc3)c3ncnc(N4CCCCC4)c23)cc1	40	26	27	21	2	-14
CSc1nc(Nc2ccc(Cl)cc2)c(C#N)c(=O)[nH]1	53*	24	2	6	6	1
C[C@H]1C[C@H]2[C@@H]3CCC4=CC(=O)C=C[C@]4(C)[C@@]3(F)[C@@H](O)C[C@]2(C)[C@@]1(O)C(=O)CO	2	18	68*	-26	6	20
O=C(Cn1cnnn1)NCc1ccccc1	2	14	-14	14	1	-18
CCOC(=O)c1nn(-c2ccccc2C)c(=O)c2c(N)scc12	10	21	2	5	-22	3
O=C(Nc1nnc([C@@H]2O[C@H](CO)[C@@H](O)[C@H]2O)s1)Nc1ccccc1C(F)(F)F	0	11	-4	/	-6	4
CC(C)OCCCNC(=O)c1cc2c(=O)n(C)c3ccccc3c2n1C	17	-11	-34	-19	-4	-2
CC12C=CC(=O)C=C1C(F)CC1C3CCC(O)(C(=O)CO)C3(C)CC(O)C12F (stereo not drawn)	-16	20	69*	/	1	24
COc1ccccc1N(C)S(=O)(=O)c1ccc(C(=O)Nc2cccc(S(=O)(=O)N3CCOCC3)c2)cc1	50*	11	3	/	3	20
COc1ccc(CC(N)c2csc(NC(=O)Nc3ccccc3C(C)C)n2)cc1 (stereo not drawn)	100*	3	-28	/	-3	10
O=C(c1ccc(S(=O)(=O)N2CCCCC2)cc1)N1CCN(CCN2C(=O)c3cccc4cccc(c34)C2=O)CC1	68*	-14	-27	41	-4	-10
CCCN=C1N/C(=C\c2ccco2)C(=O)N1c1ccccc1	7	6	8	5	1	-6
O=C(CCSc1ccccc1)N1CCCC1	-204	-166	-1	-47	5	-7
CC(C)NC(=O)OC1CC2CC1[C@H]1CCCCN1C2=O (stereo partly drawn)	/	0	/	/	-5	/
O=C1C=CC(c2c[nH]c3ccccc23)CC1 (stereo not drawn)	/	18	/	/	23*	/
SMILES	Peg3 promoter	HIF-2a block	CF NFkB inh	Mdm2-MdmX inh	ABHD5-PLIN5 inh	KKLEB cytotox
CN1CCN(c2ncnc3c2c(-c2ccccc2)cn3-c2ccc(F)cc2)CC1	39	17	-8	22	12	-3
CCOc1cccc2cc(-c3cn4cc(C)ccc4n3)c(=O)oc12	-170	-179	-2	-40	0	-41
CC(O)(c1ccc(F)c(F)c1)c1nc(-c2ccc(Cl)cc2)cs1 (stereo not drawn)	76*	2	-14	/	-3	8
COc1ccc(-c2cc(C(F)(F)F)nc(SCC(=O)Nc3sc4c(c3C#N)CCC4)n2)cc1	11	3	44	11	-6	-61*
COc1ccccc1N1CCN(c2ncnc3c2oc2ccccc23)CC1	57*	-163	14	44	0	-7
CC(C)C[C@H]1CNC(=S)N1CC1CCCN1C[C@H](CC(C)C)N1C[C@H](Cc2ccc(O)cc2)N(CC2CCCCCC2)C1=S (stereo partly drawn)	87*	-27	39	/	0	-1
O=C(c1ccccc1)c1coc2c1C(=O)c1ccccc1C2=O	-140	-114	52*	45	-5	5
O=C(CCCOc1ccc(Cl)cc1Cl)NCCCO	-19	-26	16	9	3	-6
O=C(c1ccc(Cl)cc1)C1CCN(Cc2ccccc2)CC1	10	2	9	22	0	-9
COc1ccccc1C(=O)N/C(=C\c1cn(C)c2ccccc12)C(=O)N1CCCC1	22	14	-16	21	-3	1
CNC(=O)OCc1nc(SSC(C)(C)C)n(C)c1COC(=O)NC	94*	-20	78*	/	-4	-75*
N#Cc1cccc2c1-c1ccccc1/C2=N/NC(N)=O	52*	30	-101	26	9	10
Cc1ccccc1Oc1ccc2c(c1)[C@@H]1C[C@H](N(C)C(=O)Nc3cc(Cl)cc(Cl)c3)[C@H]([C@H](C)O)C(=O)N1CC2	68*	17	-2	/	-1	-13
Cc1ccccc1NC(=S)NNc1ncc(C(F)(F)F)cc1Cl	-16	-9	13	-13	4	-1
COc1ccc(Cc2c(-c3ccco3)nc3ccc(Cl)cn23)c(C)c1	-15	-6	39	/	27*	-3
Cc1onc(-c2ccccc2Cl)c1C(=O)N1CCN(c2ccccc2)CC1	27	26	0	6	1	4
CCN1CCN(Cc2ccc(NC(=O)c3ccc(C)c(NC(=O)C4=NN(c5ccccc5)C(=O)C4)c3)cc2C(F)(F)F)CC1	-34	-13	15	18	-4	5
c1ccc(C(c2ccccc2)c2noc(CN3CCC(c4ccncc4)CC3)n2)cc1	14	18	4	3	4	9
